From PubChem BioAssay AID588676 (Johns Hopkins Ion Channel Center, 2011)
Screen size: about 310,000 compounds; about 3,900 (1.3%) were called active. The sample holds actives, similar compounds and a random draw of the others, so the mix is not that of the screen.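 How the source made its calls: active means calcium-response B-score plate-corrected more than 3 library SD below zero, starting fluorescence within 5 deviations, no agonist response on first addition; inactive means the rest.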

Target: Mas-related G-protein coupled receptor member X1 (Homo sapiens) (UniProt Q96LB2)
Sequence (Q96LB2 whole entry, looked up): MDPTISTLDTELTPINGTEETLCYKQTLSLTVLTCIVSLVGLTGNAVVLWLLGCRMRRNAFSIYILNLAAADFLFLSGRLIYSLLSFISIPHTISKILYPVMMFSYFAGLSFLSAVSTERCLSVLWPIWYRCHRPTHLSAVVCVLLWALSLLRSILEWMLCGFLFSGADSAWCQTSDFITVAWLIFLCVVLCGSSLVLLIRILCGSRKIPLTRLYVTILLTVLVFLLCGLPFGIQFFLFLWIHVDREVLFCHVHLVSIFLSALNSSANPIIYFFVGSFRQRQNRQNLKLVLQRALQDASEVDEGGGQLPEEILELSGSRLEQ
Assay: antagonists of human MrgX1 receptor, primary screen, HEK293 cells, Fluo-4 calcium flux (AID 588676);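 on B-score: peak minus trough fluorescence over baseline after final BAM8-22 challenge near maximal dose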
Settings: Fluo-4, BAM8-22 antagonism, at 10 µM; hits give low values

Row | Structure (SMILES) | B-score
1 | CCOc1ccc(C(C)=O)cc1COC(=O)CN1C(=O)NC2(CCCC2)C1=O | inactive
2 | Cc1cc(F)ccc1S(=O)(=O)Nc1ncnc2scc(-c3ccc(F)cc3)c12 | inactive
3 | COc1cc(CN(C)Cc2nc3cc(C(F)(F)F)ccc3c(=O)[nH]2)ccc1OC(F)F | inactive
4 | Oc1ccccc1C=NC1CCCCC1N=Cc1ccccc1O (configuration not stated) | inactive
5 | O=C(NCc1ccc2c(c1)OCO2)c1sccc1Br | inactive
6 | CCn1ccnc1CN(C)C(=O)c1cc(COc2ccc(Cl)cc2OC)on1 | inactive
7 | O=C(NCCc1ccc(Cl)cc1)C1CC(=O)N(C2CCCCC2)C1 (configuration not stated) | inactive
8 | C=CCOc1cccc(C2C(C(=O)c3ccc(C)o3)=C(O)C(=O)N2CCCn2ccnc2)c1 (configuration not stated) | inactive
9 | O=C(C1CC(=O)N(c2ccc(F)cc2)C1)N1CCN(c2ccccc2)CC1 (configuration not stated) | inactive
10 | CN(C)c1ccc(C(CC(=O)O)C(=O)O)cc1 (configuration not stated) | inactive
11 | COc1ccc(S(=O)(=O)N2CCOCC2)c(C)c1C | -6.44 (active)
12 | CN(C)S(=O)(=O)c1ccc(N2CCCC2)c(C(=O)NCc2ccccc2)c1 | inactive
13 | CCN1CCN(CCNC(=O)c2ccc(/C=C3/Sc4ccccc4N(Cc4cccc(C)c4)C3=O)cc2)CC1 | -7.53 (active)
14 | Cc1ccc2nc(-c3ccc(NC(=O)CN(C)S(=O)(=O)c4ccccc4)cc3)sc2c1 | -4.7 (active)
15 | COc1ccccc1C1C(C#N)=C(N)Oc2c1c(-c1ccccc1)nn2-c1ccccc1 (configuration not stated) | inactive
16 | CCS(=O)(=O)c1ccc2c(c1)N(S(=O)(=O)c1ccccc1)CC(C(=O)O)O2 (configuration not stated) | -4.74 (active)
17 | COc1ccc(C(=O)NC2CCCc3c2cnn3-c2cccc(C)c2C)c(OC)n1 (configuration not stated) | -8.89 (active)
18 | O=C(C1CCN(Cc2ccc(Cl)cc2)CC1)N1CCN(Cc2ccc3c(c2)OCO3)CC1 | inactive
19 | CC(NC(=O)CNC(=O)Cc1cccc2ccccc12)c1ccc(S(N)(=O)=O)cc1 (configuration not stated) | inactive
20 | Cc1c(CC(=O)NCC(=O)NCC(=O)O)c(=O)oc2cc3oc4c(c3cc12)CCCC4 | inactive
21 | COc1cc(NC(=S)NCc2ccco2)c(OC)cc1Cl | inactive
22 | COC(=O)c1ccc(NC(=O)CSc2nncn2-c2cccnc2)cc1 | inactive
23 | Cc1cc(OC(C)C(=O)Nc2ccc(S(=O)(=O)Nc3onc(C)c3C)cc2)cc(C)c1Cl (configuration not stated) | inactive

Row | Structure (SMILES) | B-score
24 | Cc1ccccc1OCC(=O)Nc1nnc(S(=O)(=O)N2CCCC2)s1 | inactive
25 | COc1c(Br)cc2c(C)c(C(=O)N3CCOCC3)oc2c1Br | inactive
26 | COc1cc(C(C)=O)ccc1OC(=O)CN1C(=O)c2ccccc2C1=O | inactive
27 | O=c1c2c(nc3cc(-c4cccc(Cl)c4)[nH]n13)CCCC2 | inactive
28 | CCOC(=O)c1nnn2c1nc(N1CCN(c3ccccc3)CC1)c1ccccc12 | inactive
29 | COc1ccc(S(=O)(=O)N2CCC(C(=O)NCCC(=O)NCc3cccc(OC)c3)CC2)cc1 | inactive
30 | COc1ccc(N2CCN(C(=O)CN3C(=O)COc4ccccc43)CC2)cc1 | inactive
31 | Nc1ccc2nc3c(=O)[nH]c(=S)[nH]c3nc2c1 | inactive
32 | O=C(N/N=C/c1cc(Cl)cc([N+](=O)[O-])c1O)C(O)(c1ccccc1)c1ccccc1 | inactive
33 | CN1CCN(c2ccccc2NC(=O)COc2ccc(C3CCCCC3)cc2)CC1 | inactive
34 | CCCCn1c(N)c(N(CC(C)C)C(=O)c2ccc(-n3c(C)ccc3C)cc2)c(=O)[nH]c1=O | inactive
35 | O=C(CSc1nncn1-c1cccnc1)N1CCOCC1 | -5.04 (active)
36 | Cc1cccn2c(=O)c(/C=C3\SC(=S)N(CC(C)C)C3=O)c(NCCCOC(C)C)nc12 | -11.6 (active)
37 | Cc1ccc(SCc2cc(=O)[nH]c(N3CCCCC3)n2)cc1 | inactive
38 | Cc1cc(C)cc(NC(=S)NCCc2c[nH]c3ccccc23)c1 | -5.78 (active)
39 | Cn1nc(C(C)(C)C)c(NC(=O)c2sccc2Cl)c1C(C)(C)C | inactive
40 | Nc1cccc(S(=O)(=O)Nc2ccc(SC(F)F)cc2)c1 | inactive
41 | O=C(CN1CCN(c2ccccn2)CC1)NC1CCCCC1 | -5.03 (active)
42 | COc1ccccc1CNC(=O)C1CCCN(S(=O)(=O)c2cccc3cccnc23)C1 (configuration not stated) | inactive
43 | COc1ccc(CNC(=O)CSc2n[nH]c(N)n2)cc1OC | inactive
44 | Cc1cccc(CSc2ccc(-c3cccs3)nn2)c1 | inactive
45 | Cc1ccc(S(=O)(=O)C(C#N)c2nc3ccccc3nc2N2CCCC2)cc1C (configuration not stated) | -6.25 (active)
46 | Cc1ccc2cc(/C=N/Nc3ccc(C(=O)O)cc3)c(Cl)nc2c1 | -14.6 (active)

Row | Structure (SMILES) | B-score
47 | O=C(Cn1c(-c2cscn2)nc2ccccc21)Nc1ccc(Cl)cc1 | inactive
48 | Cc1ccc(/C=N/NC(=S)Nc2cccc(S(=O)(=O)N(C)C)c2)o1 | inactive
49 | Cc1ccc(-n2cnc3ncnc(-c4ccccc4)c32)cc1 | inactive
50 | COc1ccc(-c2cc(C(F)(F)F)nc(S(C)(=O)=O)n2)cc1OC | inactive
51 | Clc1ccc(CN2CCN(/N=C/c3cccnc3)CC2)cc1 | inactive
52 | CCCOC(=O)c1c(NC(=O)c2cnn3c2NC(c2ccccc2)CC3C(F)(F)F)sc2c1CCCC2 (configuration not stated) | inactive
53 | O=C1CC(c2c(F)cccc2Cl)C(n2cncn2)C(O)=C1C1NCCc2ccccc21 (configuration not stated) | inactive
54 | Cc1ccc(S(=O)(=O)Nc2nc3ccccc3s2)cc1[N+](=O)[O-] | inactive
55 | COc1ccccc1N(CC(=O)NC1CCCC1)C(=O)C1(C)CC(=O)N=C2C=CC(C)=CN21 (configuration not stated) | inactive
56 | COc1ccc(CCNc2cc(N3CCN(C(=O)c4ccccc4OC)CC3)ccc2[N+](=O)[O-])cc1OC | -5.34 (active)
57 | CCOc1ccc(C(=O)Nc2ccc(S(=O)(=O)Nc3cc(C)on3)cc2)cc1 | inactive
58 | C=C(C)C1CC=C(C)/C(=N/NC(=O)CCCNc2cccc(C)c2)C1 (configuration not stated) | inactive
59 | Cc1cc2nc(-c3ccc(NC(=O)c4cccnc4)cc3)oc2cc1C | inactive
60 | COc1cc(C(=S)N2CCOCC2)cc(OC)c1OC(=O)c1cc([N+](=O)[O-])c(C)c([N+](=O)[O-])c1 | inactive
61 | CCOc1cc(C(=O)Nc2c(C)ccc3nsnc23)cc(OCC)c1OCC | inactive
62 | O=C(NN1C(=O)C2C3C=CC(C3)C2C1=O)c1ccco1 (configuration not stated) | -9.57 (active)
63 | O=C(NCCCN1CCCC1=O)c1ccc(S(=O)(=O)Nc2ccccc2)cc1 | inactive
64 | Cc1cc(C)cc(N(CC(=O)NC2CCCC2)C(=O)CCC(=O)Nc2nccs2)c1 | inactive
65 | O=c1[nH]c(N2CCOCC2)nc2ccccc12 | inactive
66 | O=C(Nc1cccc([N+](=O)[O-])c1)N1CCc2ccccc2C1 | inactive
67 | O=c1cc(CO)oc(C(Nc2cccc([N+](=O)[O-])c2)c2ccccn2)c1O (configuration not stated) | -4.59 (active)
